Compound activity deposited in PubChem BioAssay by National Center for Advancing Translational Sciences (NCATS).
TR SRC2 fluor cs – alters Texas Red total fluorescence, flagging assay interference | TRb/SRC2 Texas Red total fluorescence interference | Potency, µM (highest dose often 106 µM), without a hit: at the top dose fluorescence change, negative = quenching | hit rate 0.29% among 280,000; active = well fitted curve in either direction with a large enough effect; inconclusive = small, poorly fitted or top-dose-only effect
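Flags fluorescent or light-absorbing compounds by total fluorescence, S + 2P, at 555 nm excitation and 632 nm emission. Mixture: 20 nM Texas Red SRC2 peptide, 0.6 uM human TRb LBD, 1 uM T3, 5% DMSO; compound exposure 5 h at ambient temperature.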
Tau fluor cs – counter-screen for tau fibril formation inhibitors | AID 1463 | tau K18 P301L Alexa594 fluorescence, heparin fibrillization | Potency, µM (highest dose often 57.7 µM), inactives show top-dose activity change, negative = decrease | hit rate 0.93% among 280,000; note: nearly all actives have a fitted effect of over 55% in size
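Human tau K18 P301L (15 uM unlabeled, 0.24 uM Alexa 594-labeled) in 100 mM sodium acetate pH 7 with 20 uM heparin, 6 hr at 37 C. ThT 30 uM added, 1 hr ambient; Alexa 594 FP and total fluorescence read at 555/632 nm.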
Tau fibril ThT – blocks human tau fibril formation measured by thioflavin T; P10636; recombinant tau K18 P301L, heparin-induced fibrillization, ThT fluorescence; Potency, µM (doses to about 57.4 µM), for inactives: top-dose activity, negative = inhibition, hits mostly inhibitors; hit rate 2.1% among 270,000; AID 1460; note: nearly all actives have a fitted effect of over 55% in size
Target sequence (P10636 561-689 P618L limits assumed): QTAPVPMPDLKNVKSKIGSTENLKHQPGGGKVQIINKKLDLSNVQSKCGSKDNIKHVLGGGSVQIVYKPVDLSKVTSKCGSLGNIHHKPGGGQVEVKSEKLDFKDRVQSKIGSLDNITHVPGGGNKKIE
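Heparin-induced fibrillization of the P301L-mutant K18 repeat-domain fragment of human tau was followed by ThT binding in quantitative high-throughput format.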
RGS12 GoLoco inh – RGS12 GoLoco-Gai1 interaction inhibition | P63096 | Gai1:RGS12 GoLoco peptide FP, rhodamine, 10 min | Potency, µM (highest dose often 61.6 µM), inactives show at the top dose activity, negative = inhibition, usual class: inhibitors | hit rate 0.44% among 230,000; active = well fitted inhibition curve with a large enough effect, not every such curve was filed as active; inactive = no such curve, though single readings can be large or run the other way; note: nearly all actives have a fitted effect of over 30% in size
Tau FP inhib – tau fibrillization inhibition (FP); hit rate 0.39% among 280,000; K18 P301L tau heparin fibrillization, Alexa594 FP, 6 h; AID 1468; Potency, µM (titrated, usually from 57.7 µM), for the others: at the top dose activity, negative = inhibition, hits mostly inhibitors; note: nearly all actives have a fitted effect of over 55% in size
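Heparin (20 uM) drove fibril formation of recombinant tau K18 P301L, 15 uM unlabeled with 0.24 uM Alexa 594 label, for 6 hr at 37 C in 100 mM sodium acetate pH 7. Fluorescence polarization (555/632 nm) read 1 hr after 30 uM ThT.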
TRb SRC2 PPI – disrupts binding of human TR beta to SRC2; AID 1469; Potency, µM (doses to about 106 µM), for inactives: at the top dose activity change, negative = inhibition, actives largely listed as inhibitors; P10828; hit rate 0.065% among 280,000; TRbeta-SRC2 peptide binding, fluorescence polarization; receptor liganded with 1 µM T3;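 note: plate controls were bound peptide for no effect and peptide without receptor for full effect; nearly all actives have a fitted effect of over 50% in size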
Target sequence (P10828 whole entry, looked up): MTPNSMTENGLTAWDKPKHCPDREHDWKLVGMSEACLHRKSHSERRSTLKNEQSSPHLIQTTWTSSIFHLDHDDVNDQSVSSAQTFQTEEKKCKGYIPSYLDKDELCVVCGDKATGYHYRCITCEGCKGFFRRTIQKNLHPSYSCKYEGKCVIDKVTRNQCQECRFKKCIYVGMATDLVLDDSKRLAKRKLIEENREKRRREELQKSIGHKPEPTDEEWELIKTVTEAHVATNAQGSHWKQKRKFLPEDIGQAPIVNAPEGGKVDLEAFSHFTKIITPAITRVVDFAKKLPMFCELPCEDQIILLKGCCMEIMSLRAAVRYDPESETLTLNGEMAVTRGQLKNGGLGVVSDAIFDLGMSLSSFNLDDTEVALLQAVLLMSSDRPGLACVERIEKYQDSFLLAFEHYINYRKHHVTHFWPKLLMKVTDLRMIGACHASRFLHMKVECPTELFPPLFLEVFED
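Decrease in fluorescence polarization of 20 nM Texas Red SRC2 coactivator peptide flagged inhibition of its binding to 0.6 uM TRb LBD; 1 uM T3 included, incubation 5 hr, ex 555/em 632 nm.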
Active calls of the source: *; ? = inconclusive; . = not tested or not shown; [ ] = remark or other dose. Sampled rows, rich in hits. Any-hit rate of the full collection: about 3.2%. Unless noted, calls come from the whole dose curve; as a rule, active = well fitted curve in the direction sought with a large enough effect; inconclusive = small, poorly fitted or top-dose-only effect, or another doubt; inactive = no such curve, though single readings can be large; an effect the other way counts as inactive or inconclusive. Unless noted, % is set by controls: 0 for no effect and ±100 for the full control effect; potency is the fitted concentration of half-maximal effect.

SMILES	TR SRC2 fluor cs	Tau fluor cs	Tau fibril ThT	RGS12 GoLoco inh	Tau FP inhib	TRb SRC2 PPI
COc1ccc(-c2cnnc(N/N=C/c3c(C)nn(-c4ccccc4)c3Cl)n2)cc1	1%	-1%	5%	6%	-5%	2%
CCCC1=[N+](CC)CCn2c(C)ccc21	-1%	-6%	-9%	13µM*	6%	8%
CC(=O)Nc1sc(N/N=C\c2cccc(Cl)c2)nc1-c1cccs1	-3%	?	10µM*	13%	-6%	-2%
COC(=O)c1c(-c2cccs2)csc1NC(=O)COc1ccccc1	6%	?	20µM*	.	?	5%
O=C(c1ccccc1)c1ccc2nc(Nc3cc(Cl)ccc3O)c3nncn3c2c1	-2%	18µM*[quencher]	-10%	.	?	0%
CCOc1ccc2[nH]c(=O)c(CN(Cc3ccco3)C(CC)c3nnnn3Cc3ccccc3)cc2c1 (stereo not drawn)	0%	-12%	25µM*	48%	?	-6%
O=C(N/N=C/c1c[nH]c2ccc(Br)cc12)c1ccc2c(c1)OCO2	-5%	18µM*[quencher]	?	-2%	?	0%
Cn1cc(-c2nc3cnc(N4CCNCC4)nc3n(C3CC3)c2=O)c2ccccc21	.	.	.	-6%	.	.
CCNc1ncc2nc(CCc3ccccc3)c(=O)n(CCC#N)c2n1	.	.	.	0%	.	.
CC[N+](CC)(CC)CCOc1ccc(/C=C\c2ccccc2)cc1	0%	-6%	-13%	-6%	3%	-5%
C/C(=C\CNc1ncnc2c1ncn2[C@@H]1O[C@H](CO)[C@@H](O)[C@H]1O)CO	1%	4%	-2%	14%	-1%	-10%
COc1ccc(/C=C/C(=O)c2c(OC)cc(O)cc2OC)cc1	1%	.	.	.	.	4%
CC(=O)Nc1sc(N/N=C\c2ccccc2F)nc1-c1cccs1	-6%	?	8.9µM*	-8%	-2%	-5%
Cc1ccccc1C(=O)NC1(C(F)(F)F)N=C(c2ccccc2)N(Cc2ccccc2)C1=O (stereo not drawn)	10µM*[quencher]	?	?	.	-1%	-3%
O=C(CSc1nc(=O)n(CCN2CCOCC2)c2c1CCC2)Nc1ccc(Cl)c(Cl)c1	-1%	-15%	-7%	.	-9%	1%
Cn1c(=O)[nH]c2nnc(-c3ccc(Cl)c(Cl)c3)nc2c1=O	-2%	-18%	16µM*	6%	3%	-2%
O=[N+]([O-])C(CO)(CO)CO	-5%[201 µM]	.	.	.	.	-3%[201 µM]
CCC(=O)Nc1c(C#N)c2nc3ccccc3nc2n1C1CCCCC1	0%	2%	-12%	9%	7%	-4%
O=C(O)c1cc(-c2ccc(/C=N/Nc3ccc([N+](=O)[O-])cn3)o2)ccc1Cl	-11%	?	1.3µM*	16%	-5%	3%
Cc1ccc(OCC(=O)Nc2ccc3c(c2)nc(CCNC(=O)c2ccco2)n3C)cc1	7%	-3%	-13%	.	-2%	-4%
COc1ccc(NC(=O)CC2Nc3cc(C)c(C)cc3NC2=O)c([N+](=O)[O-])c1 (stereo not drawn)	0%	?	11µM*	12%	?	-7%
CCCCCCC(O)CCCCCCCCCCC(=O)O (stereo not drawn)	-1%[201 µM]	.	.	.	.	4%[201 µM]
C=CCc1cccc(CNc2nc3ccccc3n2CCC)c1O	-5%	14µM*[quencher]	-16%	6%	13%	3%
Cc1nnc(C)n1/N=C/c1cc(Br)cc(Br)c1O	-7%	-11%	11µM*	-5%	-12%	4%
COc1ccc(/C=C2\CCn3c2nc2cc(C(=O)O)ccc2c3=O)cc1OC	-1%	-8%	?	4%	-11%	-1%
SMILES	TR SRC2 fluor cs	Tau fluor cs	Tau fibril ThT	RGS12 GoLoco inh	Tau FP inhib	TRb SRC2 PPI
CC(C)(C)c1ccc(C2NC(=O)c3n[nH]c(-c4cccs4)c32)cc1 (stereo not drawn)	0%	-25%	-11%	.	-8%	-8%
CC(C)C[C@H](NC(=O)CNC(=O)[C@H](C)NC(=O)[C@H](CC(C)C)NC(=O)[C@H](CCCNC(=N)N)NC(=O)[C@H](Cc1cnc[nH]1)NC(=O)[C@@H](NC(=O)[C@@H](N)C(C)C)[C@@H](C)O)C(=O)N[C@@H](CC(C)C)C(=O)N[C@@H](CO)C(=O)N[C@@H](CCCNC(=N)N)C(=O)N[C@@H](CO)C(=O)NCC(=O)NCC(=O)N[C@H](C(=O)N[C@H](C(=O)N[C@@H](CCCCN)C(=O)N[C@@H](CC(N)=O)C(=O)N[C@@H](CC(N)=O)C(=O)N[C@@H](Cc1ccccc1)C(=O)N[C@H](C(=O)N1CCC[C@H]1C(=O)N[C@H](C(=O)N[C@@H](CC(N)=O)C(=O)N[C@H](C(=O)NCC(=O)N[C@@H](CO)C(=O)N[C@@H](CCCCN)C(=O)N[C@@H](C)C(=O)N[C@@H](Cc1ccccc1)C(N)=O)C(C)C)[C@@H](C)O)C(C)C)C(C)C)C(C)C	0%	.	.	.	.	1%
O=C(O)c1ccccc1Nc1ccc([N+](=O)[O-])cc1	-3%	0%	10µM*	8%	4%	-3%
CC(C)(C)C(=O)C(Cl)C(=O)Nc1ccccc1 (stereo not drawn)	-5%	-12%	7.1µM*	-3%	?	-2%
Cc1ccc(Nc2c(-c3ccc(N4CCOCC4)cc3)nc3c(C)cccn23)cc1	-4%	?	?	.	9%	5%
Cc1ccc(N=Nc2c(C)[nH]n(C(N)=S)c2=O)cc1C	-3%	-4%	4.5µM*	14%	5%	1%
COc1cc(CN(C(=O)c2ccc(C)cc2)C2CCS(=O)(=O)C2)cc(OC)c1OC (stereo not drawn)	2%	-5%	-3%	.	0%	-2%
O=C1C=C(N(CCO)Cc2ccccc2)c2ccccc2C1=O	-4%	-27%	13µM*	10%	?	?
CC(C)c1ccc(NS(=O)(=O)c2ccc3nc(-c4ccccc4)[nH]c3c2)cc1	1%	?	?	.	10µM*	7%
Cc1ccc(/C=N/Nc2cc(C)nc(NCc3ccccc3)n2)cc1	4%	?	?	-3%	?	-2%
O=C(Nc1ccc(N2CCOCC2)cc1)C1CC(=O)N(c2ccc(Cl)cc2)C1 (stereo not drawn)	1%	-13%	?	-10%	3%	-1%
N[C@@H](CSS(=O)(=O)O)C(=O)O	-1%	-12%	13µM*	3%	18µM*	-14%
CN(C)c1ccc(O)c2c1C[C@@H]1C[C@H]3C(N(C)C)C(=O)C(C(N)=O)=C(O)[C@@]3(O)C(=O)C1=C2O (stereo partly drawn)	-4%	-16%	?	-2%	-9%	1%
O=C(Nc1cccc(C(F)(F)F)c1)Nc1cc(Cl)ccc1C(=O)O	1%	.	.	.	.	7%
O=C1/C(=C/c2ccc(C(=O)O)cc2)CCC/C1=C\c1ccc(C(=O)O)cc1	0%	-9%	10µM*	-2%	?	4%
O=C(CSc1ccccc1)Nc1nnc(COc2ccc(Cl)cc2)s1	-5%	?	28µM*	7%	?	-8%
CC(C)(C)C1CCC2(CC1)CCN(CCCN1CCOCC1)CC2	.	.	.	2%[14.2 µM]	.	.
